Measured values: PubChem BioAssay
Active and inactive are the calls of the source. Unless noted, no rule for the calls is given here.

Assays:
[1] = compounds binding Alexa647 anti-His antibody – biochemical, small-molecule microarray, 635 nm fluorescence, artefact control for SMM control protein annotation, primary screen (AID 1128); conditions: higher = more signal;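 also: score merges feature fluorescence with signal-to-noise for each printed compound spot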
[2] = tested on: Human papillomavirus type 1a E7 protein (residues 1-88); assay: HPV1a E7 small-molecule binders, primary screen, biochemical, small-molecule microarray, residues 1-88, 635 nm (AID 1129); conditions: small-molecule microarray binding, fluorescence 635 nm; higher = more signal
[3] = molecular target: Focal adhesion kinase 1 (Homo sapiens) (UniProt Q05397); assay: PTK2 protein binding on printed compound slides – biochemical, small-molecule microarray, 635/667 nm fluorescence, BSA, DTT, primary screen (AID 1130); conditions: 635 nm fluorescence, higher = more signal;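 also: composite of spot emission at 667 nm and signal to noise over triplicate slides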
[4] = tested on: Fibrinogen (Alexa647-labelled); assay: Alexa647-fibrinogen binding to printed small molecules – biochemical, small-molecule microarray, 635/667 nm fluorescence, artefact control for SMM control-protein annotation, profiling panel (AID 1131); conditions: fibrinogen-A647 binding fluorescence, higher = more signal;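 also: z-score merges 667 nm fluorescence with per-spot signal-to-noise over triplicate slides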
[5] = molecular target: Follistatin (Homo sapiens) (UniProt P19883); assay: FST protein binding to printed compounds – biochemical, small-molecule microarray, 635/667 nm fluorescence, primary screen (AID 1132); conditions: 635 nm fluorescence, higher = more signal
[6] = molecular target: Fibroblast growth factor 2 (Homo sapiens) (UniProt P09038); assay: basic fibroblast growth factor binding to printed compounds – biochemical, small-molecule microarray, 635/667 nm fluorescence, primary screen (AID 1133); conditions: FGF2, fluorescence 635/667, higher = more signal
[7] = JC-1 mitochondrial potential readout, lung cancer cells – cell-based, A549, JC-1 fluorescence, basal, 24 h, 100 nL, profiling panel (AID 1138); conditions: higher = more signal;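 also: A549 lung adenocarcinoma cells under basal conditions with no added stimulus; test concentration not given here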
Lefty1 = Lefty1 protein binding to printed compounds – biochemical, small-molecule microarray, 635/667 nm fluorescence, primary screen (AID 1139); conditions: fluorescence 635/667, higher = more signal
[8] = tested on: wheat germ agglutinin (Triticum aestivum), Alexa647-labelled; assay: Alexa647-WGA lectin binding to printed small molecules – biochemical, small-molecule microarray, 635/667 nm fluorescence, artefact control for SMM control-protein annotation, profiling panel (AID 1140); conditions: WGA-A647 binding, 635 nm fluorescence, higher = more signal;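 also: score merges 667 nm feature emission with signal to noise over triplicate slides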
[9] = molecular target: Luciferin 4-monooxygenase (Photinus pyralis) (UniProt P08659); assay: inhibition of purified Photinus pyralis luciferase – biochemical, luminescence, purified enzyme, 2006 set, primary screen (AID 1141); conditions: purified firefly luciferase, SteadyGlo luminescence, 30 min; higher = more signal, called active from +8 up or from −8 down;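 also: cell-free assay with purified firefly luciferase at 100 ng per well in PBS; test concentration not given here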
[10] = tested on: Wnt5a (protein binding on small-molecule microarray); assay: small molecules binding Wnt5a protein – biophysical, small-molecule microarray, 635/667 nm fluorescence, primary screen (AID 1142); conditions: 635 nm fluorescence, higher = more signal;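 also: fluorescence read at 667 nm with signal to noise per printed feature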
[11] = ATP-based viability of Huh7 replicon cells – cell-based, CellTiter-Glo luminescence, basal, 48 h, cytotoxicity control for HCV replication inhibitor project, primary screen (AID 1143); conditions: higher = more signal, called active from +8 up or from −8 down;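 also: Huh7 hepatoma cells carrying a hepatitis C replication reporter with no stimulus; test concentration not given here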
[12] = Pseudomonas biofilm growth suppression – PAO1 strain, BacTiter-Glo luminescence, LB-PBS, primary screen (AID 1144); conditions: P. aeruginosa PAO1 biofilm, 12 h, higher = more signal
[13] = basal CRE-LacZ reporter activity in PC12 – cell-based, unstimulated, primary screen (AID 1145); conditions: no forskolin, luminescence, 4.5 h, higher = more signal, called active from +8 up or from −8 down
[14] = forskolin-driven CRE-LacZ activity in PC12 – cell-based, CRE-LacZ reporter, forskolin-stimulated, primary screen (AID 1146); conditions: luminescence, 4.5 h, higher = more signal, called active from +8 up or from −8 down;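 also: PC12 cells with 6xCRE LacZ reporter stimulated by forskolin 10 µM; beta-galactosidase reporter signal reflecting CREB driven transcription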
[15] = molecular target: Streptavidin (Streptomyces avidinii) (UniProt P22629); assay: compounds binding control protein streptavidin – biophysical, small-molecule microarray, 635/667 nm fluorescence, artefact control for SMM compound annotation, primary screen (AID 1147); conditions: higher = more signal;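 also: signal reflects streptavidin binding to arrayed compounds as a control protein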
[16] = probe aInhba binding on compound microarray – biochemical, small-molecule microarray, 635/667 nm fluorescence, primary screen (AID 1148); conditions: higher = more signal;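 also: score merges 667nm spot fluorescence with signal-to-noise for antibody binding to printed compounds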
Torsin-1A (Homo sapiens) [17] = molecular target: Torsin-1A (Homo sapiens) (UniProt O14656); assay: TOR1A wild-type binding on microarray – cell lysate, small-molecule microarray, lysate, 635/667 nm, primary screen (AID 1149); conditions: COS7 hTOR1A-WT lysate, 635 nm fluorescence, higher = more signal
Torsin-1A (Homo sapiens) [18] = molecular target: Torsin-1A (Homo sapiens) (UniProt O14656); assay: torsin A mutant lysate binding on microarrays – cell lysate, small-molecule microarray, COS7 lysate, 635/667 nm fluorescence, primary screen (AID 1150); conditions: COS7 hTOR1A mutant lysate, 635 nm fluorescence, higher = more signal;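 also: score pools 667 nm emission and signal to noise measuring lysate protein binding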
[19] = tested on: Sonic hedgehog protein (Shh); assay: Sonic hedgehog microarray binding compounds – biochemical, small-molecule microarray, 635/667 nm fluorescence, primary screen (AID 1151); conditions: 635 nm fluorescence, higher = more signal;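 also: Shh protein binding to compounds spotted on small-molecule microarray slides; score combines spot fluorescence intensity with signal-to-noise across triplicate slides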

Chain of Focal adhesion kinase 1 (Homo sapiens) (Q05397 whole entry, looked up): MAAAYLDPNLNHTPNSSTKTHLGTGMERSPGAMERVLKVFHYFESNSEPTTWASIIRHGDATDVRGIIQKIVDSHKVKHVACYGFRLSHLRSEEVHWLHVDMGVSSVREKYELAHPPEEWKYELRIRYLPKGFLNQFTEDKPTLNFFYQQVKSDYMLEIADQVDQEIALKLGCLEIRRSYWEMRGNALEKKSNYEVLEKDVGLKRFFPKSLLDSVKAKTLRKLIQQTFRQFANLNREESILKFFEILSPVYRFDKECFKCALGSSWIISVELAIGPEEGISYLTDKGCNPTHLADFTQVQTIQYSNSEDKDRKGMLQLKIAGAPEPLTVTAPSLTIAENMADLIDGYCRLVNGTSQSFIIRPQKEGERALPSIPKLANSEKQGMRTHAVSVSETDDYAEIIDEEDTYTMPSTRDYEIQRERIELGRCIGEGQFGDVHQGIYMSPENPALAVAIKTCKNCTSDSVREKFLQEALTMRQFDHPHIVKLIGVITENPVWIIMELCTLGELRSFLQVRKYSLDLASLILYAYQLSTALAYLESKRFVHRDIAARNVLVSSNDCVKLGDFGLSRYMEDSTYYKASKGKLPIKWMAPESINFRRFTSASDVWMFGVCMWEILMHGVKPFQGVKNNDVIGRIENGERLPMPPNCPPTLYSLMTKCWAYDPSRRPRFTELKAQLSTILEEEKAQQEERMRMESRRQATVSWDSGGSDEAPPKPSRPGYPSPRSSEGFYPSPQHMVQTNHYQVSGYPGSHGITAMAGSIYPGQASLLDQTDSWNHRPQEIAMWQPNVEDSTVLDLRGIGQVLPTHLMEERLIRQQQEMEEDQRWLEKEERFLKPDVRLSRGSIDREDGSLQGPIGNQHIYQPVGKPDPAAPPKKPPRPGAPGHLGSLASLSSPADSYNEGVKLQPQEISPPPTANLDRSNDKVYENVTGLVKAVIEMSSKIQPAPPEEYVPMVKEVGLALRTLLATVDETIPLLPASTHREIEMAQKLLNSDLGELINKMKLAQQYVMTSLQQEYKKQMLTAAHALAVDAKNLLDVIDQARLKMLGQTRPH
Chain of Streptavidin (Streptomyces avidinii) (P22629 whole entry, looked up): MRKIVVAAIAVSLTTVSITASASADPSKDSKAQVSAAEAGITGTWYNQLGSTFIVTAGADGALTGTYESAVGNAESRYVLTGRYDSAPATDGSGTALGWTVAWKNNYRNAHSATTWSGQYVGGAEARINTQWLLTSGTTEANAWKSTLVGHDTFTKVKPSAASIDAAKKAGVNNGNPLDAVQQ
Chain of Torsin-1A (Homo sapiens) (O14656 whole entry, looked up): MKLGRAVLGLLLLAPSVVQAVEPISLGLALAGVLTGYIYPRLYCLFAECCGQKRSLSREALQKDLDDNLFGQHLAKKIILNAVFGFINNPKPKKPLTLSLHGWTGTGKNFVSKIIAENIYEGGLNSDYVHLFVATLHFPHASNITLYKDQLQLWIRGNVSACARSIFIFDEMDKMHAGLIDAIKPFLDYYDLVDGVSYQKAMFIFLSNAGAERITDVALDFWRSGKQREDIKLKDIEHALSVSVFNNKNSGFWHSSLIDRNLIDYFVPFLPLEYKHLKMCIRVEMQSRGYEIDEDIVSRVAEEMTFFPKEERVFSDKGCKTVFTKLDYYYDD
Chain of Fibroblast growth factor 2 (Homo sapiens) (P09038 whole entry, looked up): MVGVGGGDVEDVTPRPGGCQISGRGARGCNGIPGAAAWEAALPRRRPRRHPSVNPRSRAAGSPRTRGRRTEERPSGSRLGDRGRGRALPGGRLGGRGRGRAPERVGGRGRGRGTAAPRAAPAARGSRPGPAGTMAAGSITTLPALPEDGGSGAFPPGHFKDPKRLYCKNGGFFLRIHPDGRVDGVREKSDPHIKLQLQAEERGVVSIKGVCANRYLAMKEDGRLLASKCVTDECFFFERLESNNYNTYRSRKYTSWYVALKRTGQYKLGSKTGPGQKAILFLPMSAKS
Chain of Luciferin 4-monooxygenase (Photinus pyralis) (P08659 whole entry, looked up): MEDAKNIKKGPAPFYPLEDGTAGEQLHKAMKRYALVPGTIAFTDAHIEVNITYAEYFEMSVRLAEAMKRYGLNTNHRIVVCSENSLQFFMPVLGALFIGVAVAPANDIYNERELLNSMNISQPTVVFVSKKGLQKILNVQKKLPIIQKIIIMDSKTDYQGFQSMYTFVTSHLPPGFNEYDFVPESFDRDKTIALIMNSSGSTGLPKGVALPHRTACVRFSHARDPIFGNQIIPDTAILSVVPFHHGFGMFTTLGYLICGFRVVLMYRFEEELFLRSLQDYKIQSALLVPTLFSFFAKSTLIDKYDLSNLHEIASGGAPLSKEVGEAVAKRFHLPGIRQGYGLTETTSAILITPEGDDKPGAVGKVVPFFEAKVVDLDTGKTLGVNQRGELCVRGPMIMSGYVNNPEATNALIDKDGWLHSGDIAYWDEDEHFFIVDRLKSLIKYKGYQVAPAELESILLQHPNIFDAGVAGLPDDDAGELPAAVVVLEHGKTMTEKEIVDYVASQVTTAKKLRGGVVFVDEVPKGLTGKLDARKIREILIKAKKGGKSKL
Chain of Follistatin (Homo sapiens) (P19883 whole entry, looked up): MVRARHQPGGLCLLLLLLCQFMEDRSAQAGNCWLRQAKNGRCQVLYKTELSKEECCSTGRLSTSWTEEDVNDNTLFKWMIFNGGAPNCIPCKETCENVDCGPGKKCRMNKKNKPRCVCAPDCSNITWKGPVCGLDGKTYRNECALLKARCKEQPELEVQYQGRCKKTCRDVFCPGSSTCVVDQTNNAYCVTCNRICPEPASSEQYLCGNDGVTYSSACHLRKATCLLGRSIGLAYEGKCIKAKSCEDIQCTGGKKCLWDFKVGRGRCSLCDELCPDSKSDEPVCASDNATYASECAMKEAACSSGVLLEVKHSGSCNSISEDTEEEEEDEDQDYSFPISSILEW

Compound	composite z-score [1]	composite z-score [2]	composite z-score [3]	composite z-score [4]	composite z-score [5]	composite z-score [6]	z-score [7]	composite z-score (Lefty1)	composite z-score [8]	z-score [9]	composite z-score [10]	z-score [11]	z-score [12]	z-score [13]	z-score [14]	composite z-score [15]	composite z-score [16]	composite z-score (Torsin-1A (Homo sapiens) [17])	composite z-score (Torsin-1A (Homo sapiens) [18])	composite z-score [19]
Cc1ccc(S[C@]2(C(=O)NCc3ccccc3)CC(=O)N(Cc3ccccc3Cl)[C@@H]2c2ccc(CO)cc2I)cc1	2.92	-0.162	-0.0602	0.999	0.0508	-0.871	0.00439	-0.366	0.947	0.831 (inactive)	-0.657	-1.68 (inactive)	-1.12 (inactive)	-0.258 (inactive)	1.72 (inactive)	-0.15	-0.0963	-2.03	-1.65	0.262
O=C1O[C@H](c2ccccc2)[C@H](c2ccccc2)N2[C@H]1[C@@H](C(=O)O)[C@]1(C(=O)Nc3ccc(C#CC4=CCCCC4)cc31)[C@H]2c1ccc(OCCO)cc1	0.463	1.24	0.638	0.98	1.26	0.919	-2.57	1.28	1.1	-9.5 (active)	1.04	-1.89 (inactive)	-1.37 (inactive)	0.0816 (inactive)	3.42 (inactive)	1.22	0.201	0.586	1.16	1.09
CN(C)CCCNC(=O)[C@@]1(Cc2ccccc2I)c2ccccc2C(=O)N(Cc2ccccc2C(F)(F)F)[C@H]1c1ccc(CO)cc1	0.984	0.794	0.17	0.836	-0.781	-1.16	0.117	-0.406	-0.203	0.606 (inactive)	-0.753	-5.77 (inactive)	-0.233 (inactive)	0.351 (inactive)	-0.742 (inactive)	0.154	-0.162	-1.08	0.135	-0.678
CC(=O)NCCCC[C@@H]1NC(=O)[C@@H]2C[C@H](C(=O)NCCCCCCNC(=O)CS)[C@H](c3ccc(O)cc3)N2C1=O	3.39	0.964	0.208	0.224	0.304	0.104	-0.177	0.236	0.418	-0.557 (inactive)	-0.126	0.448 (inactive)	-0.388 (inactive)	-0.268 (inactive)	-0.277 (inactive)	0.453	-0.0944	0.957	0.936	0.377
CC(C)C(=C=CC[C@@H](O)c1ccccc1OCCO)C[C@@H](O)c1ccccn1	-0.131	0.647	1.02	0.694	0.6	0.566	1.43	0.811	0.21	-0.623 (inactive)	-0.0212	-1.3 (inactive)	0.497 (inactive)	1.19 (inactive)	-0.3 (inactive)	-0.0132	0.0275	0.276	-0.303	1.14
O=C(CS)NCCCCCCNC(=O)[C@@H]1C[C@@H]2C(=O)N3CCC[C@H]3C(=O)N2[C@@H]1c1ccc(O)cc1	3.73	1.21	0.887	-0.627	1.16	1.13	-1.13	-0.686	-0.462	-0.315 (inactive)	0.133	0.589 (inactive)	0.178 (inactive)	-0.39 (inactive)	-0.972 (inactive)	-0.974	-0.129	0.971	1.1	0.881
CN1C(=O)C2C=CC(C(O)c3ccccn3)N(Nc3ccccc3)C2C1=O (stereo not given)	0.621	0.302	-0.187	1.03	0.563	0.213	-0.633	0.125	0.489	-1.12 (inactive)	-0.0522	0.901 (inactive)	-0.652 (inactive)	0.0467 (inactive)	0.4 (inactive)	0.324	-0.0069	0.884	-0.179	0.207
O=C1OCCC=C[C@H]2OC34C=CCN(Cc5ccccc5)C(=O)[C@H]3N(CCCO)C(=O)[C@@H]4C12 (stereo not given in full)	1.76	-1.17	-0.0769	-0.887	-0.145	-0.349	-0.778	0.181	-0.194	0.0952 (inactive)	-0.419	-3.89 (inactive)	-2.36 (inactive)	-1.31 (inactive)	-1.18 (inactive)	-0.399	-0.128	-0.8	-0.586	-0.174
CC(C)(C)OC(=O)CC[C@]1(C(=O)N2CCCCC2)N=C(c2ccc(OCCCO)cc2)O[C@H]1c1ccccc1N=[N+]=[N-]	2.92	1.26	1.91	0.753	0.771	1.6	2.83	0.513	0.971	-12.8 (active)	0.556	-2.48 (inactive)	0.043 (inactive)	1.43 (inactive)	-1.57 (inactive)	1.87	0.813	0.569	2.11	0.837
COc1ccc(C(=O)Nc2cccc(CN3C(=O)[C@]4(O[C@H](CC(=O)N5CCC[C@H]5CO)[C@@H]([Si](C)(C)c5ccc(OC)cc5)[C@@H]4C)c4ccccc43)c2)cc1	1.22	1.15	0.407	0.634	1.03	1.33	-0.407	0.728	0.595	-0.895 (inactive)	0.278	-5.56 (inactive)	1.16 (inactive)	0.105 (inactive)	-0.748 (inactive)	-0.349	-0.15	0.421	0.812	1.79
N#Cc1ccc(NN2C(C(O)C3CCCCC3)C=CC3C(=O)N(c4ccccc4)C(=O)C32)cc1 (stereo not given)	0.422	1.27	0.533	1.03	1.27	-0.252	-0.309	0.058	0.847	-0.394 (inactive)	0.4	0.124 (inactive)	-0.984 (inactive)	0.808 (inactive)	1.47 (inactive)	1.75	0.134	0.439	0.361	-0.81
COc1cc(C(O)C2C=CC3C(=O)N(c4ccccc4)C(=O)C3N2Nc2ccc(C#N)cc2)cc(OC)c1OC (stereo not given)	2.58	1.31	1.04	1.11	1.02	0.0977	0.142	-0.0667	1.51	0.282 (inactive)	0.537	0.616 (inactive)	-0.201 (inactive)	0.426 (inactive)	0.238 (inactive)	1.66	0.201	0.249	0.204	0.117
CC(C)C[C@@H]1NC(=O)[C@@H]2C[C@H](C(=O)NCCCCCC[N+](C)(C)C)[C@H](c3ccc(O)cc3)N2C1=O	1.59	0.922	0.11	0.427	1.18	0.998	-0.158	1.08	0.56	0.0519 (inactive)	0.0505	0.0436 (inactive)	-0.555 (inactive)	-0.532 (inactive)	0.0161 (inactive)	0.313	-0.0448	1.08	0.767	2.03
C=CC[C@]1(C(=O)N2CCOCC2)N=C(c2ccc(OCCCO)cc2)O[C@H]1c1ccccc1	1.69	1.22	0.602	0.866	0.401	0.12	0.409	-0.781	1.28	1.25 (inactive)	0.514	-2.02 (inactive)	-0.248 (inactive)	1.34 (inactive)	-0.302 (inactive)	0.954	0.0561	-0.267	0.96	-0.509
COc1ccc([Si](C)(C)[C@@H]2[C@@H](CCn3cc([C@H](O)c4ccccc4)nn3)O[C@]3(C(=O)N(Cc4ccc(N5C(=O)c6cccc7cccc5c67)cc4)c4ccccc43)[C@H]2C)cc1	0.448	-0.412	-0.465	-0.151	-0.7	-0.513	1.57	-0.236	-0.101	-0.303 (inactive)	-0.179	-4.7 (inactive)	0.364 (inactive)	1.22 (inactive)	-1.68 (inactive)	-0.378	-0.0762	-0.0204	-0.169	-0.0774
CC(C)(C)N1CC=CC23O[C@@H]4/C=C\CCCOC(=O)C4[C@H]2C(=O)N(CCO)[C@@H]3C1=O (stereo not given in full)	0.543	0.193	0.19	-0.233	-0.993	-0.57	-0.913	-0.86	0.0851	0.885 (inactive)	0.501	0.0369 (inactive)	-0.647 (inactive)	-0.492 (inactive)	-0.533 (inactive)	-0.801	-0.416	-0.769	-0.875	-0.131
C=C(COC)C(=O)CC[C@H](OC(C)=O)c1cccc(OCCO)c1	-0.704	-0.586	-0.138	-0.708	1.2	1.49	-0.37	-0.332	-1.16	-0.679 (inactive)	0.145	-3.15 (inactive)	0.198 (inactive)	0.942 (inactive)	0.203 (inactive)	-1.1	-0.142	0.315	0.142	0.9
O=C1c2ccccc2[C@@]2(Cc3ccccc3N(Cc3ccccc3)C2=O)[C@H](c2ccc(CO)cc2)N1C1CCCCC1	0.386	0.174	0.117	-0.0673	1.02	0.736	-0.191	0.483	0.0291	0.378 (inactive)	0.149	0.608 (inactive)	0.0703 (inactive)	0.0924 (inactive)	0.0935 (inactive)	-0.258	-0.0933	0.177	-0.269	1.08
O=c1oc(-c2ccccc2)nc2cc(Br)ccc12	0.118	0.71	0.704	0.481	0.405	0.671	0.112	0.585	0.466	-9.5 (active)	0.147	-0.746 (inactive)	0.786 (inactive)	0.416 (inactive)	0.827 (inactive)	0.0708	-0.176	0.641	0.508	0.44
